Inconclusive results are not listed. A number with no mark means an inactive call. The call rests on the fitted dose curve; in most records, active means well fitted cell-killing curve with a large enough effect in the repeat runs; inconclusive means weak or mixed curves, or effect the other way; inactive means flat fitted curve, though single readings scatter.
Assay: qHTS assay to identify small molecule agonists of the TGF-beta/Smad signaling pathway - cell viability counter screen (AID 1346829); further: top concentration of the series differs between compounds; nearly all actives have a fitted effect of over 45% in size
Conditions: SBE-bla HEK293T viability, CellTiter-Glo luminescence, 5 h; series mostly up to 76.8 µM; activity change, negative = cytotoxicity: at the top concentration
Excerpt: National Center for Advancing Translational Sciences [NCATS]
NIH Chemical Genomics Center [NCGC]
U.S. Environmental Protection Agency [EPA]
National Institutes of Environmental Health Sciences [NIEHS]
National Toxicology Program [NTP]
U.S. Food and Drug Administration [FDA]
Transforming growth factor beta (TGF-beta) superfamily consists of a large number of structurally related dimeric proteins that act as hormones or local mediators in regulating a wide range of biological functions. This superfamily includes TGF-betas themselves, the bone morphogenetic proteins (BMPs) and the activins. These ligands induce oligomerization of serine/threonine receptor kinases and phosphorylate the cytoplasmic signaling molecules of Smad protein family. CellSensor SBE-bla HEK 293T cell line (Life Technologies, Carlsbad, CA), responsive to TGF-beta was used to screen Tox21 10K compound library for identification of agonists/antagonists of the Smad signaling pathway. This cell line contains a beta-lactamase reporter gene under control of the Smad binding element (SBE) stably integrated into HEK 293T cells. Also cytotoxicity of the compounds was tested in parallel by measuring the cell viability using CellTiter-Glo assay system in the same wells.
Tox21 Assay Protocol Summary:
SBE-bla HEK 293T cells were dispensed at 4,000/well in 6 uL of assay medium into black wall/clear-bottom 1536-well plates using a Multidrop Combi (ThermoFisher Scientific, Waltham, MA) dispenser. After the assay plates were incubated at 37 C and 5% CO2 for an overnight, 23 nL of compounds dissolved in DMSO, positive controls or DMSO only was transferred to the assay plate by a Pintool station (Kalypsys, San Diego, CA). The assay plates were incubated at 37 C and 5% CO2 for 5 hr. One uL of LiveBLAzer B/G FRET substrate (Life Technologies) was added using a Flying Reagent Dispenser (FRD, Aurora Discovery, San Diego, CA) and the plates were incubated at room temperature for 2 hr. Fluorescence intensity (405 nm excitation, 460 nm and 530 nm emissions) was measured using an Envision plate reader (PerkinElmer, Shelton, CT). For cytotoxicity read, 4 uL of CellTiter-Glo reagent (Promega Corporation, Madison, WI) was added to each well of the assay plates using FRD. After 30min incubation at room temperature, the luminescence intensity was measured using ViewLux plate reader (PerkinElmer).
On the % scale 0 is the no-effect control and ±100 the full control effect.

Structure (SMILES)	activity change, negative = cytotoxicity
CCS(=O)(=O)CCSP(=O)(OC)OC	3.71%
O=C(Nc1ccccc1)N(Cc1ccc(Cl)cc1)C1CCCC1	-1.9%
Cc1ncsc1CCCl	8.87% [at 35.3 µM]
CC(C)(C)NCC(O)c1cc(Cl)c(N)c(Cl)c1 (stereo not given)	0.0823% [at 35.3 µM]
ClC(Br)Br	3.02%
COc1ccc2c(c1OC)CN1CCc3cc4c(cc3C1C2)OCO4 (stereo not given)	-5.96% [at 35.3 µM]
CCN(Cc1ccc(Cl)nc1)/C(=C/[N+](=O)[O-])NC	2% [at 35.3 µM]
CCC(C)n1c(=O)[nH]c(C)c(Br)c1=O (stereo not given)	-1.42%
CCOC(=O)/C=C(C)/C=C/C[C@@H](C)CCCC(C)C	-13.4%
CC(=O)CC(c1ccc(Cl)cc1)c1c(O)c2ccccc2oc1=O (stereo not given)	-3.41%
Cc1ncc2n1-c1ccc(Cl)cc1C(c1ccccc1F)=NC2	-4.79% [at 35.3 µM]
CCCCc1ccc(O)cc1	8.09%
N#CCCC#N	-7.96%
CCN(CC)c1nc(C)cc(OP(=S)(OC)OC)n1	-16.2%
Nc1n[nH]c(N)n1	9.35%
CN1C(=S)CN=C(c2ccccc2)c2cc(Cl)ccc21	2.38% [at 35.3 µM]
CCC#N	0.699%
CNC(=O)Oc1ccccc1C1OCCO1	-8.76%
CC1=C(C(=O)Nc2ccccc2)S(=O)(=O)CCO1	10.7%
Cc1cc(C)c(C(=O)P(=O)(C(=O)c2c(C)cc(C)cc2C)c2ccccc2)c(C)c1	-7.05%

Structure (SMILES)	activity change, negative = cytotoxicity
CC(C)[N+](=O)[O-]	-5.49%
CC1CCCCC1NC(=O)Nc1ccccc1 (stereo not given)	-13.5%
CC(C1CC1)C(O)(Cn1cncn1)c1ccc(Cl)cc1 (stereo not given)	1.84%
CC(CC(C#N)(c1ccccc1)c1ccccc1)N(C)C (stereo not given)	-4.33%
CC(COc1ccc(Oc2ccccc2)cc1)Oc1ccccn1 (stereo not given)	-1.62%
[O]=[Cd]	-1.32%
O=[N+]([O-])c1ccc2c3c(cccc13)CC2	-8.76%
CN1CCN(C(=O)O[C@H]2c3nccnc3C(=O)N2c2ccc(Cl)cn2)CC1	2.31% [at 35.3 µM]
Cc1cnc[nH]1	-1.2%
CCOP(=S)(OCC)SCSP(=S)(OCC)OCC	9.43%
N#CCBr	-0.954%
C[C@H]1CCC[C@H](O)CCCCCc2cc(O)cc(O)c2C(=O)O1	7.4%
O=P(O)(Oc1ccccc1)Oc1ccccc1	3.15%
CS(=O)(=O)c1cc(C(F)(F)F)ccc1C(=O)c1cnoc1C1CC1	22.2%
CSc1nc(N=[N+]=[N-])nc(NC(C)C)n1	-0.0609%
C(CCOCC1CO1)COCC1CO1 (stereo not given)	-1.31%
COc1cc2c(cc1OC)[C@@]13CCN4CC5=CCO[C@H]6CC(=O)N2[C@H]1[C@H]6[C@H]5C[C@H]43	1.63%
CCC1(c2ccccc2)C(=O)NC(=O)NC1=O	2.06%
CC(=O)Nc1cc([As](=O)(O)O)ccc1O	6.89% [at 35.3 µM]
O=C1OC(c2ccc(O)c(S(=O)(=O)O)c2)(c2ccc(O)c(S(=O)(=O)O)c2)c2c(Br)c(Br)c(Br)c(Br)c21	-1.95% [at 35.3 µM]

Reference: PubChem BioAssay (Tox21)
